Assay outcomes deposited in PubChem BioAssay by PCMD.
FXIa single inh: blocks human coagulation factor XIa activity; P03951; purified human FXIa, fluorogenic AMC substrate cleavage; inhibition, % at 10 µM; 33,000 tested, 0.3% active; AID 687;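 active means inhibition above 40% in the primary screen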
FXIIa single: inhibitors of human coagulation factor XIIa; purified human FXIIa, AMC substrate fluorescence, 2 h; inhibition, % at 10 µM; 33,000 tested, 0.2% active; AID 701; in the data active means inhibition above about 30%
Each line names hits and unclear results; the compound was inactive in the other large screens. Only a selection was taken, and hits are over-represented in it overall.

c1ccc2cc3cc4ccccc4cc3cc2c1	none
COc1ccc(CCC(C)NCCc2ccccc2)cc1 (stereo unspecified)	none
CNCCCc1ccccc1	FXIa single inh 41
